DSG3 Ab inh: blocks pemphigus antibody binding to human desmoglein-3 | binding (percent of control), % at 10 µM | 310,000 compounds, 0.48% hits | DSG3-coupled beads, scFv-anti-DSG3-GFP binding, flow cytometry; active compounds read low;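 active = binding more than 3 SD below its plate's average and above zero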;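 note: hits lower antibody fragment binding to DSG3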
ADAM10 inh: ADAM10 inhibition, QFRET primary screen. O14672. recombinant ADAM10, EDANS/DABCYL FRET peptide cleavage, 3 h. inhibition, % at 7 µM. 370,000 compounds, 0.62% hits. AID 720582;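 active = inhibition above a per-campaign cutoff equal to the mean of compounds falling between control-based bounds plus 3 SD, cut at about 20% in these data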;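 note: 0% = DMSO wells while the 100% control is not disclosed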
rCAG binder: molecules binding r(CAG) RNA repeats; r(CAG) RNA repeat, TO-PRO-1 dye displacement fluorescence; inhibition, % at 3 µM; 370,000 compounds, 1.3% hits;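 active = inhibition above the plate cutoff, the mean of all test compounds on that plate plus 3 SD, cut at about 35% in these data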;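 note: 0% = DMSO alone and 100% = 100 µM mitoxantrone as full dye displacement; higher means more dye released from RNA so lower well fluorescence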
proKLK7 act: proKLK7 (human) activation, primary screen | P49862 | purified proKLK7, EDANS-DABCYL substrate fluorescence; 100% is mature enzyme control, 0% vehicle | activation, % at 7 µM | 370,000 compounds, 0.9% hits | AID 652039;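 active = activation above the mean of all tested compounds plus 3 SD, computed per campaign excluding outliers beyond control limits, cut at about 13% in these data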
Target sequence (P49862 whole entry, looked up): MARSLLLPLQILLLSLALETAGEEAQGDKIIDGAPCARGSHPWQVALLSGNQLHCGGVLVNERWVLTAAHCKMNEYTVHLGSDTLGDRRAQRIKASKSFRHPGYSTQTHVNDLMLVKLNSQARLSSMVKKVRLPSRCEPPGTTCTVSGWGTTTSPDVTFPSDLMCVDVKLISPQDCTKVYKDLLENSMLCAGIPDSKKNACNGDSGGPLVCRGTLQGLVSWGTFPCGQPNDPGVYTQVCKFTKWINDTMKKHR
MPTP inh: inhibitors of mitochondrial permeability transition pore; inhibition, % at 10 µM; 360,000 compounds, 1.4% hits; isolated mouse mitochondria, Ca2+ swelling absorbance, 30 min; AID 602449;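 active = inhibition of 50% or more, scaled per plate between neutral and stimulator controls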;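 note: 0% = DMSO wells given calcium and 100% = 1 mM EGTA wells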
ADAM17 inh: inhibits human ADAM17 | P78536 | recombinant ADAM17, EDANS/DABCYL FRET peptide cleavage | inhibition, % at 6.95 µM | 370,000 compounds, 0.83% hits;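 active = inhibition above the mean of compounds lying between control limits plus 3 SD, set per campaign, cut at about 8.5% in these data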;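 note: 0% = DMSO-only wells as the low control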
ADAM10 confirm: confirmation of inhibitors of human ADAM10 | 2,100 compounds, 1% hits | shares compounds with ADAM10 inh | inhibition, % at 6.95 µM | ADAM10 QFRET peptide cleavage, EDANS fluorescence | AID 743208;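 active = inhibition above about 20% chosen separately for each screening run, limit read from the data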;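 note: 0% = DMSO wells and 100% = marimastat wells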
ADAM17 ctr: ADAM17 inhibition, counter-screen for ADAM10 exosite hits; ADAM17 QFRET peptide cleavage, EDANS fluorescence; 2,100 compounds, 0.5% hits; inhibition, % at 6.95 µM; shares compounds with ADAM10 inh; AID 743214;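 active = mean triplicate inhibition above the solvent-only control wells' mean plus 3 SD, cut at about 12% in these data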;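 note: 0% = DMSO wells and 100% = marimastat wells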
ADAM10 ctr: inhibits human ADAM10 in ADAM17 exosite counter-screen. shares compounds with ADAM17 inh. recombinant ADAM10, EDANS/DABCYL FRET peptide cleavage, 3 h. inhibition, % at 6.95 µM. 2,900 compounds, 47% hits. AID 743256;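 active = mean inhibition over the triplicate runs exceeds the activity threshold set in the earlier primary screen, cut at about 20% in these data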;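 note: 0% = DMSO wells and 100% = marimastat wells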
ADAM17 confirm: human ADAM17 inhibition, confirmation; AID 743257; shares compounds with ADAM17 inh; inhibition, % at 6.95 µM; recombinant ADAM17, EDANS/DABCYL QFRET peptide cleavage; 2,900 compounds, 65% hits;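 active = mean inhibition across replicates above the hit cutoff set in the primary screen, cut at about 8.5% in these data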;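 note: 0% = DMSO wells and 100% = marimastat wells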
Numbers without * were called inactive; i = inactive; . = not tested or not shown. An excerpt weighted towards active compounds, which were near 4.7% of everything screened.

SMILES	DSG3 Ab inh	ADAM10 inh	rCAG binder	proKLK7 act	MPTP inh	ADAM17 inh	ADAM10 confirm	ADAM17 ctr	ADAM10 ctr	ADAM17 confirm
COC(=O)c1ccc(NCc2c(O)ccc(O)c2Br)cc1Cl	94.4	40.6*	23.0	0.2	1.2	17.1*	4.0	1.2	.	.
O=C(CSc1cccs1)Nc1ccc(Cl)cc1	114.1	-5.3	-2.9	-0.2	5.7	-3.4	.	.	.	.
COc1ccc(CN2C(=O)[C@H]3Cc4c([nH]c5ccccc45)C(C)(C)N3C2=O)cc1	102.6	22.1*	-2.6	0.9	1.0	8.9*	3.7	1.0	30.0*	16.6*
CSCC[C@H](NC(=O)c1cccc([N+](=O)[O-])c1C)c1nc2ccccc2[nH]1	97.7	-7.2	1.4	-0.3	2.2	-2.3	.	.	.	.
O=C(O)CC/C(=C\c1ccc2c(c1)OCO2)c1nc2ccccc2s1	110.1	-29.0	18.0	-0.3	0.8	-9.7	.	.	.	.
CC1(Cc2ccc(C(F)(F)F)o2)C(=O)Nc2ccc(-c3cccc(C(F)(F)F)c3)cc21 (stereo not given)	.	28.5*	2.4	0.6	1.8	16.7*	14.1	4.6	32.4*	20.6*
C=CCn1c(C)cc(C(=O)COC(=O)C2CC(=O)N(Cc3ccccc3)C2)c1C (stereo not given)	115.4	77.6*	-6.8	0.0	-2.7	-1.6	0.3	0.2	.	.
COc1ccc(NC(=O)Nc2ccc3c(c2)C(=O)N([C@H](C)CO)C[C@H](C)[C@@H](CN(C)S(=O)(=O)c2cccs2)O3)cc1	104.3	21.4*	8.2	0.5	0.1	15.5*	2.9	0.2	14.2	10.2*
Cc1ccc2cc3c(=O)n(C)cc(C=O)c3nc2c1	99.4	-57.7	-0.1	5.7	1.6	-15.1	.	.	.	.
COc1cccc(N(C)C(=O)[C@@H](C2CC2)[C@@H](O)c2ccc3ccccc3c2)c1	.	9.7	-1.0	-0.1	.	0.6	.	.	.	.
Cc1ccnc(NCc2cc(Cl)cc(Cl)c2O)c1	104.9	4.9	1.2	-0.5	2.2	4.9	.	.	.	.
COc1ccc(NC(=O)C2(C)Cc3c(-c4cccc(C(F)(F)F)c4)ccnc3O2)cn1 (stereo not given)	.	25.8*	-0.3	0.3	1.0	12.1*	0.9	0.2	16.3	11.8*
C#CCN(C[C@@H]1[C@@H](OC(=O)NCc2ccc(OC)c(OC)c2)[C@@H](OC(=O)NCc2ccc(OC)c(OC)c2)CN(C(=O)OC(C)C)N1C(=O)OC(C)C)S(=O)(=O)c1ccc(C)cc1	.	26.9*	7.2	0.1	-0.9	11.2*	3.6	1.0	43.2*	22.1*
CC(=O)N(CCC(Cc1ccccc1)c1ccc2c(c1)OCO2)Cc1ccccc1F (stereo not given)	101.5	3.3	2.1	-0.3	0.6	4.4	.	.	.	.
Cc1cccc(OCCNC(=O)c2cccc(Oc3ccc(C(F)(F)F)cc3[N+](=O)[O-])c2)c1	97.4	32.3*	3.9	0.3	37.9	14.0*	10.6	3.9	34.1*	17.7*
CC(C)CCNC(=O)NC(=O)CSc1nnc(COc2ccccc2Cl)o1	101.2	22.9*	-0.5	-1.1	2.5	9.8*	2.9	0.1	6.5	5.5
CC1=NN(c2nc(-c3ccc(C#N)cc3)cs2)C(=O)C1	.	-9.7	20.2	0.1	.	-2.5	.	.	.	.
c1ccc2c(c1)OCc1nccn1-2	.	-11.8	1.9	-0.9	.	-0.6	.	.	.	.
CCCCOc1ccc(C(=O)N/C(=C/C=C/c2ccccc2)C(=O)NC)cc1	106.5	1.3	2.5	-0.9	3.8	-2.0	.	.	.	.
O=C(CC(Cc1ccccc1)C(=O)O)Nc1ccc(F)cc1 (stereo not given)	99.5	21.1*	-0.3	0.3	-0.7	-0.2	-0.1	-0.4	.	.
Cn1cc(C(=O)N/N=C/c2ccc3c(c2)OCO3)c2ccccc21	112.7	-11.2	1.6	1.0	3.7	-3.1	.	.	.	.
CC(C)c1cc(=O)oc2c3c4c(cc12)CCCN4CCC3	111.2	i	0.6	-15.3	3.0	-403.4	.	.	.	.
COc1cc(C(O)c2nc(-c3cccc(C(C)C)c3)cs2)ccc1F (stereo not given)	.	20.1*	4.7	0.1	4.4	10.8*	6.0	2.0	24.2*	13.4*
CCOC(=O)c1c(CSc2ccccc2)oc2ccc(O)cc12	110.0	28.9*	3.6	0.1	28.8	11.3*	6.5	2.4	42.3*	15.9*
Oc1ccc(C[C@H]2CN([C@@H](Cc3cccc(O)c3)CN3CCC[C@@H]3CN3C(=S)NC[C@@H]3Cc3ccccc3)C(=S)N2CC2CCCCC2)cc1	.	30.9*	9.1	-0.7	0.4	14.3*	8.8	2.5	49.1*	22.6*
SMILES	DSG3 Ab inh	ADAM10 inh	rCAG binder	proKLK7 act	MPTP inh	ADAM17 inh	ADAM10 confirm	ADAM17 ctr	ADAM10 ctr	ADAM17 confirm
CC(=O)Nc1cccc(-c2ccnc3c2CC(C)(C(=O)Nc2cccc(Oc4ccccc4)c2)O3)c1 (stereo not given)	.	25.3*	12.5	0.3	0.4	9.6*	8.3	2.8	20.4*	14.9*
COc1ccc(-c2n[nH]c(C)c2-c2cnn(-c3ccccc3)c2)c(O)c1C	98.1	31.6*	12.2	-0.8	13.5	15.5*	11.6	4.6	27.2*	15.9*
CC(C)[C@@H]1Cc2[nH]c(=S)[nH]c(=O)c2[C@H](CCc2ccccc2)O1	.	7.0	7.2	-0.3	-0.6	3.0	.	.	.	.
O=C(N=Nc1c(O)[nH]c2c(Cl)cc(Cl)cc12)c1ccccc1O	.	-2.4	6.1	0.7	.	-2.5	.	.	.	.
Cc1cccc(S(=O)(=O)NC(=O)C2(C)CCN2C(=O)c2ccc(C3CCCCC3)cc2)c1 (stereo not given)	.	-8.6	19.8	0.5	-0.1	-1.4	.	.	.	.
COc1ccc(-c2n[nH]c(C)c2-c2cnn(-c3ccccc3)c2)c(O)c1	98.1	29.8*	6.5	0.1	5.1	14.9*	3.2	1.3	23.0*	13.6*

High-throughput results deposited in PubChem by several laboratories.
